Laboratory results: PubChem BioAssay AID1053143 (Broad Institute, 2014)
Among all 3,400 compounds or so, about 120 (3.5%) were called active. No rule for the calls is given here. The list is a sample of the results. Measured potencies and affinities stand elsewhere.

Test: HepG2 cell cytotoxicity, dose response, cytotoxicity control, ATP luminescence, cherry-pick, activator set 2 (AID 1053143)
Conditions: HepG2 viability, CellTiter-Glo ATP luminescence, 72 h; series mostly up to 26 µM; activity change, negative = cytotoxicity: at the top concentration

SMILES | activity change, negative = cytotoxicity
Cc1ccc(OCC(=O)Nc2ccccc2[N+](=O)[O-])c(Br)c1 | 13.1% (inactive)
O=c1c2ccccc2oc2cc(NCCCN3CCOCC3)ccc12 | -6.64% (inactive)
O=c1c2ccccc2oc2cc(-c3ccc4cc[nH]c4c3)ccc12 | -6.73% (inactive)
Nc1ccccc1-c1nc2ccccc2s1 | -14.9% (inactive)
Nc1nc(CSc2ccccn2)nc(Nc2ccccc2)n1 | -20% (inactive)
Cc1ccc(-c2nc(Nc3ccccc3)n[nH]2)cc1 | -0.325% (inactive)
Cc1ccc(C)c(Nc2nc(N)c3ccccc3n2)c1 | -25.3% (inactive)
Nc1ccccc1-c1nc2ccccc2[nH]1 | -14.4% (inactive)
Cc1ccccc1Nc1nc(N)nc(-c2oc3ccccc3c2C)n1 | -2.45% (inactive)
COc1ccc(-c2c3c(nc4sc(C(=O)Nc5ccccc5)c(N)c24)CCC3)cc1 | 3.45% (inactive)
CN(CC(=O)Nc1cccc(F)c1)C(=O)CCNC(=O)c1ccco1 | 13.2% (inactive)
CCOC(=O)c1ccc(S(=O)(=O)NCCNCc2ccccc2)cc1 | 27.4% [at 12 µM] (inactive)
CCOC(=O)C1CCN(C(=O)c2cc3cc(C)ccc3[nH]2)CC1 | 7.79% (inactive)
COC(=O)c1ccc2[nH]c(C3(O)CCCCC3)c(C)c2c1 | -11.6% (inactive)
CC(C)c1ccc(N=C2N=C(N)c3ccccc32)cc1 | -8.99% (inactive)
Cc1ccc(-c2noc(CSc3ccccc3)n2)cc1 | -12.3% (inactive)
CCOc1ccc(NC(=O)c2ccc3c(c2)N(C)CCS3)cc1 | 0.299% (inactive)
COc1ccc(NC(=O)c2ccc3c(c2)N(C)CCS3)cc1 | 0.622% (inactive)
Cc1ccc(NC(=O)Nc2cnc3ccccc3c2)cc1 | -13.6% (inactive)
c1ccc(-c2nc(-c3ccc(-c4ccon4)s3)no2)cc1 | 11.5% (inactive)
CCCC(=O)N=C1SC2CS(=O)(=O)CC2N1c1ccc(-c2nc3ccc(C)cc3s2)cc1 (stereo not given) | -6.16% [at 6 µM] (inactive)
O=c1c2c3c(sc2nc2n1CCCCC2)CCCC3 | 7.6% [at 12 µM] (inactive)
Cc1ccc2cc(NC(=O)c3cccc(F)c3)ccc2n1 | -11.1% (inactive)
O=C(Nc1ccc(NC(=O)c2ccco2)nc1)c1cccc(F)c1 | 3.89% (inactive)
O=C(Cc1ccccc1)Nc1ccc(NC(=O)c2ccco2)nc1 | 4.68% (inactive)

SMILES | activity change, negative = cytotoxicity
O=C(CCc1ccccc1)Nc1ccc(NC(=O)c2ccco2)nc1 | 6.73% (inactive)
CC(=O)Nc1ccc2c(c1)C(=Nc1cccc(C)c1)c1ccccc1-2 | -8.52% (inactive)
C/C(=N\OC(=O)Nc1ccc(Cl)cc1)c1ncc(C(F)(F)F)cc1N1CCOCC1 | -2.73% (inactive)
O=C(CSc1nnc(-c2cccnc2)o1)Nc1ccccc1F | -15.1% (inactive)
O=C(CSc1nnc(-c2ccccn2)o1)Nc1ccccc1F | -19.4% (inactive)
CCOc1nc(N2CCOCC2)nc(C)c1[N+](=O)[O-] | -9.28% (inactive)
Cc1ccc(NC(=O)c2ccc(F)cc2F)cc1 | -4.22% (inactive)
c1ccc(-c2ccc(-c3ccccn3)s2)nc1 | -9.96% (inactive)
c1ccc(-c2nnc(-c3ccccn3)nn2)nc1 | -17.4% (inactive)
COc1ccc(-c2nnc(-c3ccc(C)cc3)o2)cc1 | -7.01% (inactive)
COc1cccc(-c2nnc(-c3ccc4ccccc4c3)o2)c1 | -4.7% (inactive)
Cc1ccc2oc(-c3cccc(NC(=O)c4ccccn4)c3)nc2c1 | -21.7% [at 12 µM] (inactive)
COC(=O)c1ccc(-c2nc3ccc(C)cc3o2)cc1 | -4.62% (inactive)
COC(=O)CSc1nc2ccccc2c(=O)n1C | 12.1% (inactive)
COc1cc(CO)ccc1OCc1ccc(Cl)nc1 | -13.2% [at 12 µM] (inactive)
Clc1ccccc1OCc1nc(-c2ccccn2)no1 | -14.1% (inactive)
Cn1c(SCC(=O)c2ccccc2)nnc1-c1ccco1 | 0.181% (inactive)
Cc1cc(C(=O)COC(=O)c2cccc(S(=O)(=O)N(C)C)c2)c(C)n1CC1CCCO1 (stereo not given) | -5.36% (inactive)
CC(C)Oc1ccc(C(=O)OCC(=O)c2ccc[nH]2)cc1 | -11.4% (inactive)
COC(=O)CSC(C(=O)Nc1ccc(C)c(C)c1)c1ccccc1 (stereo not given) | -18% (inactive)
CCCc1nc2c3ccccc3ccn2c1Cc1ccccc1 | -13.7% (inactive)
COc1ccc2[nH]c3c(=O)n(CCc4ccccc4)cnc3c2c1 | -10.2% (inactive)
Nc1ccc(C(=O)OCCc2ccccc2)cc1 | -19% (inactive)
O=C(Nc1ccc(Cl)cn1)c1ccc2nccnc2c1 | -14.3% (inactive)
O=C(Nc1ccc(Cl)cn1)c1ccccc1F | -11.4% (inactive)

SMILES | activity change, negative = cytotoxicity
OCC1OC(n2ccc3c(SCc4ccccc4)ncnc32)C(O)C1O (stereo not given) | -7.9% [at 6 µM] (inactive)
Cc1cc(N2CCOCC2)nc2cc(O)ccc12 | 1.65% (inactive)
O=C1c2ccccc2NC(c2ccc(-c3cccs3)o2)N1O (stereo not given) | -8.51% (inactive)
c1cnc(SCCCOc2ccc3ccccc3c2)nc1 | -7.21% (inactive)
Cc1ccc(NC(=O)CCC(=O)c2cccs2)cc1 | 0.275% (inactive)
C=CCNc1nc(-c2ccc3c(c2)OCCO3)cs1 | -18.3% (inactive)
O=c1oc(CCCO)cc2ccc(/C=C/c3cccc([N+](=O)[O-])c3)cc12 | 9.18% (inactive)
CN1CCCN(C(=O)c2cc(-c3cccc4ccccc34)nc3ccccc23)CC1 | -16.5% (inactive)
O=C(Nc1cccnc1Cl)c1cc(-c2ccco2)on1 | 5.57% (inactive)
CC(C)c1cc(C(=O)NCCc2ccccc2)no1 | -19.3% (inactive)
O=C(Nc1ccc(F)c(Cl)c1)c1cc(-c2ccco2)on1 | 15.2% (inactive)
COc1ccc(NC(=O)c2cc(-c3ccco3)on2)cc1 | 2.5% (inactive)
COc1ccc2cc(-c3ccccc3)c(=O)oc2c1 | -12.2% (inactive)
Cc1ccc(C)c(OCc2cc(C(=O)N3CC[C@H](O)C3)no2)c1 | -11.7% (inactive)
COC(=O)C1=C(N)Oc2c(oc(CO)cc2=O)C1c1ccc(F)cc1 (stereo not given) | -12.3% (inactive)
Fc1ccc(SCCc2ccccn2)cc1 | -10.7% (inactive)
CCOC(=O)C1CCN(C(=O)/C=C/c2ccccc2)CC1 | -14.5% (inactive)
CCOC(=O)C1CCN(C(=O)C(CC)c2ccccc2)CC1 (stereo not given) | 0.165% (inactive)
Cc1ccc(C(=O)Nc2cccc(-c3ccc(N4CCOCC4)nn3)c2)cc1 | -19.4% [at 12 µM] (inactive)
O=C(Nc1cccc(-c2ccc(N3CCOCC3)nn2)c1)c1cccc(Cl)c1 | -6.34% (inactive)
Fc1ccc(/C=C/c2nnc(-c3cccs3)o2)cc1 | -11.6% (inactive)
O=C(C=NNc1ccccc1)c1ccccc1 | -23.1% (inactive)
CCC(C)C(=O)Nc1nnc(-c2cccs2)s1 (stereo not given) | 22.8% (inactive)
O=C(Nc1ncccc1O)c1ccc2ccccc2c1 | -15.9% (inactive)
O=C(Nc1ccc(Cl)cc1Cl)c1ccc2c(c1)OCCO2 | 0.31% (inactive)

SMILES | activity change, negative = cytotoxicity
O=C(Nc1ccccc1F)c1ccc2c(c1)OCO2 | -28% (inactive)
O=C(Nc1cccnc1)c1ccc(Oc2ccccc2)cc1 | -11.8% (inactive)
NC(=O)c1ccccc1NC(=O)c1ccc2c(c1)OCO2 | -17% (inactive)
O=C(Nc1ncccc1Cl)c1cc2ccccc2o1 | -1.87% (inactive)
O=C(Nc1cccc([N+](=O)[O-])c1)c1ccc2c(c1)OCCO2 | 32.1% [at 12 µM] (inactive)
O=C(Nc1cccnc1Cl)c1cc2ccccc2o1 | -5.8% (inactive)
CC(=O)Oc1ccc(Oc2ccc(-c3noc(C)n3)cc2)cc1 | -9.53% (inactive)
CSc1nnc(NC(=O)c2ccc(S(=O)(=O)N(C)C)cc2)s1 | -1.21% (inactive)
CN(C)c1ccc(-c2nnc(-c3cccs3)o2)cc1 | -9.57% (inactive)
CCN(CC)C(=O)C1CCN(Cc2cn(C)nc2-c2ccc(Oc3ccccc3)cc2)CC1 | 4.7% (inactive)
COc1ccc(-c2[nH]ncc2CNC(C)c2ccccc2Cl)cc1F (stereo not given) | -10.5% (inactive)
O=C(O)c1ccccc1-c1ccccc1C(=O)NNc1ccccc1 | -11.9% (inactive)
O=C(N/N=C/c1ccc(N2CCOCC2)cc1)c1ccccn1 | -21.9% (inactive)
O=C(COC(=O)c1ccc(F)c(S(=O)(=O)N2CCCCC2)c1)NCc1ccc(F)cc1 | 13.5% (inactive)
Oc1ccc(-c2csc(Nc3ccc4c(c3)OCO4)n2)c(O)c1 | -4.71% (inactive)
Oc1ccc(-c2csc(Nc3ncccn3)n2)c(O)c1 | 0.686% (inactive)
O=C(/C=C\Nc1ccc2c(c1)OCO2)c1ccc2c(c1)OCO2 | -15.2% (inactive)
Fc1ccccc1-c1nc(-c2ccncc2)no1 | -9.69% (inactive)
Fc1ccccc1-c1nc(-c2ccccc2)no1 | -10.7% (inactive)
S=C(c1ccc(-c2cccc(Cl)c2)o1)N1CCCCC1 | -11.6% (inactive)
COc1ccc(/C=C/C(=O)c2ccc[nH]2)cc1OC | -6.18% (inactive)
Cc1ccc(Cc2c(-c3cccc(Cl)c3)nc3ccc(Br)cn23)cc1 | 2.45% (inactive)
CC(=O)N1N=C(c2ccccc2)CC1c1cn(C)c2ccccc12 (stereo not given) | 38.2% (inactive)
COc1ccc(C2=NN(C(=O)c3ccccc3C(=O)O)C(c3ccccc3O)C2)cc1 (stereo not given) | 3.34% (inactive)
O=c1oc2ccccc2cc1-c1nnc(NCc2ccco2)s1 | -16.9% (inactive)

SMILES | activity change, negative = cytotoxicity
Cc1cc(OCc2cc(C(=O)N(C)C3CCOC3)no2)cc(C)c1Cl (stereo not given) | -9.61% (inactive)
Nc1c(C(=O)Nc2ccc3c(c2)OCCO3)nnn1Cc1cccc(Cl)c1 | -26.3% (inactive)
C(/CCc1ccccc1)=N\Nc1nc2ccccc2[nH]1 | 0.412% (inactive)
Cc1ccccc1-c1cc(-c2ccccc2O)n[nH]1 | 3.4% [at 12 µM] (inactive)
O=[N+]([O-])c1ccc2nc(-c3ccccc3[N+](=O)[O-])[nH]c2c1 | -5.65% (inactive)
Oc1ccccc1-c1cc(-c2ccc(F)cc2)n[nH]1 | -34.5% (inactive)
Oc1ccc(Br)cc1-c1cc(-c2ccccc2F)[nH]n1 | -27.4% (inactive)
CC(C)(C)NC(=O)c1cccc(NC(=O)c2cccc(O)c2)c1 | -6.98% (inactive)
CCC(=O)Nc1cc(NC(=O)CSc2ncc(-c3ccc(F)cc3)n2Cc2ccco2)ccc1C | -14.2% (inactive)
O=C(CSc1nncs1)NC(=O)Nc1ccc2c(c1)OCCO2 | -4.21% (inactive)
CC(C)NC(=O)c1cc(-c2cccs2)on1 | -17.5% (inactive)
Cc1ccc(NC(=O)c2cc(-c3cccs3)on2)cc1C | 12.4% (inactive)
CCOC(=O)c1ccc(NC(=O)C2CC3CCC2C3)cc1 (stereo not given) | -0.283% (inactive)
CCOc1ccc(C(=O)Nc2ccc3[nH]ncc3c2)cc1 | -17.4% (inactive)
CCOc1ccc(C(=O)NC2CCCCCCC2)cc1 | -19.9% [at 12 µM] (inactive)
O=C(Nc1ccc2ccccc2n1)c1ccccc1Cl | -20.5% (inactive)
Cn1c(CCNC(=O)c2ccco2)nc2cc(NC(=O)c3ccco3)ccc21 | 17% (inactive)
COc1ccc2nc(NC(=O)c3ccccc3O)sc2c1 | -6.8% (inactive)
O=C(Nc1nc2ccc(F)cc2s1)c1cccs1 | -9.76% (inactive)
CC(=O)Nc1nc2cc3c(cc2s1)OCCO3 | 4.89% (inactive)
CN(C)S(=O)(=O)c1ccc2nc(NC(=O)c3cccnc3)sc2c1 | -8.19% (inactive)
Cc1ccc(C(=O)Nc2nc3ccc(Cl)cc3s2)o1 | -14.4% (inactive)
O=C(Nc1nc2cc3c(cc2s1)OCCO3)C1CCCCC1 | -13.1% (inactive)
CC(C)(C)C(=O)Nc1nc2cc3c(cc2s1)OCO3 | -18.5% (inactive)
O=C(Nc1nc2cc3c(cc2s1)OCO3)C1CCCCC1 | 39.8% (inactive)
